Assay results published in PubChem BioAssay AID1159580 (chemical genetic matrix, 2015).
The campaign covered roughly 5,500 compounds. About 2,000 (36%) were called active. Not shown: some 18% with an inconclusive outcome. No stated cut-off is given here; in the data, active means normalized growth mostly below about 0.91 (no sharp cut-off); inconclusive means no clear call, values can overlap the other calls; inactive means mostly above about 0.92. Some of the results follow.

Assay: chemical genetic growth profiling, strain panel (AID 1159580);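 further: tested at 20 µM; growth read once vehicle control cultures reached saturation at 30 °C; 1 = growth at the plate median or of vehicle wells; lower values mean less growth of the strain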
Conditions: growth OD

Measured: normalized growth

NC(=O)NC(=O)Cc1ccccc1
inactive: S. cerevisiae deletion strains, locus YJR075W, strain HOC1, active compounds read low 1.01 | S. cerevisiae deletion strains, locus YKL009W, strain mrt4, active compounds read low 0.99 | S. cerevisiae deletion strains, locus YKL068W, active compounds read low 0.998 | S. cerevisiae deletion strains, locus YKL085W, strain MDH1 (second series), active compounds read low 0.994 | S. cerevisiae deletion strains, locus YKL085W, strain MDH1, active compounds read low 0.994 | S. cerevisiae deletion strains, locus YKL160W, strain elf1, active compounds read low 0.941 | S. cerevisiae deletion strains, locus YKL190W, strain CNB1, active compounds read low 1.03 | S. cerevisiae deletion strains, locus YKR001C, strain vps1, active compounds read low 0.994 | S. cerevisiae deletion strains, locus YKR026C, strain gcn3, active compounds read low 0.993 | S. cerevisiae deletion strains, locus YKR091W, strain srl3, active compounds read low 0.98 | S. cerevisiae deletion strains, locus YLL001W, strain dnm1, active compounds read low 1.02 | S. cerevisiae deletion strains, locus YLL026W, active compounds read low 0.984 | S. cerevisiae deletion strains, locus YLL041C, strain sdh2, active compounds read low 1 | S. cerevisiae deletion strains, locus YLR027C, strain aat2, active compounds read low 0.988 | S. cerevisiae deletion strains, locus YLR039C, strain RIC1, active compounds read low 1.02 | S. cerevisiae deletion strains, locus YLR058C, strain SHM2, active compounds read low 1.01 | S. cerevisiae deletion strains, locus YLR102C, strain apc9, active compounds read low 0.999 | S. cerevisiae deletion strains, locus YLR113W, strain HOG1, active compounds read low 1.01 | S. cerevisiae deletion strains, locus YLR221C, strain rsa3, active compounds read low 1.03 | S. cerevisiae deletion strains, locus YLR258W, strain gsy2, active compounds read low 0.977 | S. cerevisiae deletion strains, locus YLR262C, strain YPT6 (second series), active compounds read low 0.99 | S. cerevisiae deletion strains, locus YLR262C, strain YPT6, active compounds read low 1.05 | S. cerevisiae deletion strains, locus YLR268W, strain sec22, active compounds read low 0.985 | S. cerevisiae deletion strains, locus YLR320W, strain mms22, active compounds read low 1.02 | S. cerevisiae deletion strains, locus YLR330W, strain CHS5, active compounds read low 1.01 | S. cerevisiae deletion strains, locus YLR342W, strain FKS1 (second series), active compounds read low 1.05 | S. cerevisiae deletion strains, locus YLR342W, strain FKS1, active compounds read low 0.999 | S. cerevisiae deletion strains, locus YLR357W, strain rsc2, active compounds read low 0.949 | S. cerevisiae deletion strains, locus YLR370C, strain arc18, active compounds read low 0.966 | S. cerevisiae deletion strains, locus YLR371W, strain rom2, active compounds read low 0.997 | S. cerevisiae deletion strains, locus YLR384C, strain iki3, active compounds read low 0.982 | S. cerevisiae deletion strains, locus YLR418C, strain cdc73, active compounds read low 0.998 | S. cerevisiae deletion strains, locus YML016C, strain PPZ1, active compounds read low 1.01 | S. cerevisiae deletion strains, locus YML032C, strain rad52, active compounds read low 1 | S. cerevisiae deletion strains, locus YML120C, strain ndi1, active compounds read low 1.01 | S. cerevisiae deletion strains, locus YML124C, strain tub3, active compounds read low 0.996 | S. cerevisiae deletion strains, locus YMR058W, strain fet3, active compounds read low 0.978 | S. cerevisiae deletion strains, locus YMR078C, strain ctf18, active compounds read low 0.997 | S. cerevisiae deletion strains, locus YMR125W, strain sto1, active compounds read low 0.957 | S. cerevisiae deletion strains, locus YMR129W, active compounds read low 0.966 | S. cerevisiae deletion strains, locus YMR205C, strain PFK2, active compounds read low 1.01 | S. cerevisiae deletion strains, locus YMR223W, strain ubp8, active compounds read low 1.01 | S. cerevisiae deletion strains, locus YMR231W, strain pep5, active compounds read low 1 | S. cerevisiae deletion strains, locus YMR263W, strain SAP30, active compounds read low 1.01 | S. cerevisiae deletion strains, locus YMR307W, strain GAS1, active compounds read low 1.08 | S. cerevisiae deletion strains, locus YNL067W, strain RPL9B, active compounds read low 1.02 | S. cerevisiae deletion strains, locus YNL071W, strain lat1, active compounds read low 0.995 | S. cerevisiae deletion strains, locus YNL128W, strain TEP1, active compounds read low 1 | S. cerevisiae deletion strains, locus YNL153C, strain GIM3, active compounds read low 1.03 | S. cerevisiae deletion strains, locus YNL183C, strain NPR1, active compounds read low 0.94 | S. cerevisiae deletion strains, locus YNL209W, strain ssb2, active compounds read low 0.975 | S. cerevisiae deletion strains, locus YNL233W, strain BNI4, active compounds read low 1.01 | S. cerevisiae deletion strains, locus YNL248C, strain rpa49, active compounds read low 0.917 | S. cerevisiae deletion strains, locus YNL250W, strain rad50, active compounds read low 0.992 | S. cerevisiae deletion strains, locus YNL271C, strain bni1, active compounds read low 0.992 | S. cerevisiae deletion strains, locus YNL298W, strain CLA4, active compounds read low 1 | S. cerevisiae deletion strains, locus YNL307C, strain MCK1, active compounds read low 0.994 | S. cerevisiae deletion strains, locus YNL322C, strain KRE1 (second series), active compounds read low 0.965 | S. cerevisiae deletion strains, locus YNL322C, strain KRE1, active compounds read low 1.01 | S. cerevisiae deletion strains, locus YNR049C, strain mso1, active compounds read low 0.962 | S. cerevisiae deletion strains, locus YNR052C, strain pop2, active compounds read low 0.989 | S. cerevisiae deletion strains, locus YOL006C, strain TOP1, active compounds read low 1.14 | S. cerevisiae deletion strains, locus YOL012C, strain htz1 1.28 | S. cerevisiae deletion strains, locus YOL147C, strain pex11, active compounds read low 0.997 | S. cerevisiae deletion strains, locus YOR001W, strain rrp6, active compounds read low 1.02 | S. cerevisiae deletion strains, locus YOR061W, strain CKA2, active compounds read low 1 | S. cerevisiae deletion strains, locus YOR069W, strain VPS5, active compounds read low 1 | S. cerevisiae deletion strains, locus YOR070C, strain gyp1, active compounds read low 0.996 | S. cerevisiae deletion strains, locus YOR080W, strain dia2, active compounds read low 0.986 | S. cerevisiae deletion strains, locus YOR083W, strain WHI5, active compounds read low 0.913 | S. cerevisiae deletion strains, locus YOR106W, strain vam3, active compounds read low 0.96 | S. cerevisiae deletion strains, locus YOR136W, strain idh2, active compounds read low 0.995 | S. cerevisiae deletion strains, locus YOR144C, strain elg1, active compounds read low 0.994 | S. cerevisiae deletion strains, locus YOR184W, strain ser1, active compounds read low 0.988 | S. cerevisiae deletion strains, locus YOR231W, strain MKK1, active compounds read low 0.988 | S. cerevisiae deletion strains, locus YOR265W, strain rbl2, active compounds read low 0.99 | S. cerevisiae deletion strains, locus YOR270C, strain vph1, active compounds read low 0.979 | S. cerevisiae deletion strains, locus YOR290C, strain snf2, active compounds read low 0.936 | S. cerevisiae deletion strains, locus YOR316C, strain cot1, active compounds read low 0.994 | S. cerevisiae deletion strains, locus YPL051W, strain arl3, active compounds read low 0.974 | S. cerevisiae deletion strains, locus YPL055C, strain LGE1, active compounds read low 1.08 | S. cerevisiae deletion strains, locus YPL078C, strain atp4, active compounds read low 0.955 | S. cerevisiae deletion strains, locus YPL106C, strain sse1, active compounds read low 0.992 | S. cerevisiae deletion strains, locus YPL240C, strain hsp82, active compounds read low 0.997 | S. cerevisiae deletion strains, locus YPL241C, strain CIN2, active compounds read low 1.03 | S. cerevisiae deletion strains, locus YPL256C, strain CLN2, active compounds read low 0.96 | S. cerevisiae deletion strains, locus YPR119W, strain clb2, active compounds read low 1 | S. cerevisiae deletion strains, locus YPR141C, strain kar3, active compounds read low 0.988 | S. cerevisiae deletion strains, locus YPR163C, strain tif3, active compounds read low 0.995 | S. cerevisiae deletion strains, locus YPR167C, strain met16, active compounds read low 0.996 | S. cerevisiae deletion strains, strain wtn01, active compounds read low 0.976 | S. cerevisiae strains, strain wild type, active compounds read low 1.06
